± gives the standard deviation of the averaged measurements.
Tested on: iBMDM (immortalised mouse bone-marrow-derived macrophages), LPS-stimulated
Assay: mitochondrial superoxide (MitoSOX fluorescence) fold increase over unstimulated control; higher = more LPS-induced mitochondrial ROS (less inhibition)
Conditions: inhibitor concentration: 500 nM, LPS: 100 ng/ml
In short: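 Immortalised mouse bone-marrow-derived macrophages in black 96-well plates were kept in phenol-red-free 1% FCS/DMEM for 20 h, pretreated 30 min with kinase inhibitors (500 nM), loaded with 1 μM MitoSox for 10 min and then given LPS (100 ng/ml). Fluorescence at excitation/emission 510/580 nm was read on a ClarioStar plate reader every 60 min for 4 h, with wells in triplicate. Mitochondrial superoxide is given as fold induction over untreated macrophages, averaged across replicates.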

Structure (SMILES) | mitochondrial superoxide (time after LPS: 1 h) | mitochondrial superoxide (time after LPS: 2 h) | mitochondrial superoxide (time after LPS: 4 h)
Cc1ccccc1-n1c(Cn2ncc3c(N)ncnc32)nc2cccc(C)c2c1=O | 1.14 ± 0.012 | 1.25 ± 0.041 | 1.32 ± 0.04
Cn1cc(C2=C(c3cn(C4CCN(Cc5ccccn5)CC4)c4ccccc34)C(=O)NC2=O)c2ccccc21 | 1.7 ± 0.15 | 1.76 ± 0.18 | 1.92 ± 0.14
O=c1[nH]c2ccc(Cl)cc2c(N[C@@H]2CN3CCC2CC3)c1-c1nc2ccccc2[nH]1 | 1.2 ± 0.013 | 1.4 ± 0.045 | 1.68 ± 0.044
COC[C@H]1OC(=O)c2coc3c2[C@@]1(C)C1=C(C3=O)[C@@H]2CCC(=O)[C@@]2(C)C[C@H]1OC(C)=O [Wortmannin] | 1.4 ± 0.084 | 1.45 ± 0.05 | 1.78 ± 0.079
CC(C)(C)c1cc(C=C(C#N)C#N)cc(Br)c1O | 1.12 ± 0.029 | 1.16 ± 0.069 | 1.11 ± 0.063
CCN1CCN(C(=O)Cc2ccc(Nc3ncc(F)c(Nc4ccc(C(=O)Nc5ccccc5Cl)cc4)n3)cc2)CC1 [Aurora A Inhibitor I] | 1.17 ± 0.065 | 1.24 ± 0.014 | 1.32 ± 0.049
CC(C)(C)c1cc(C=C(C#N)C#N)cc(C(C)(C)C)c1O [Tyrphostin 9] | 1.17 ± 0.033 | 1.21 ± 0.041 | 1.275 ± 0.0071
N#CC(C#N)=Cc1ccc(O)c(O)c1 | 1.364 ± 0.013 | 1.45 ± 0.055 | 1.666 ± 0.0094

Reference: the supplement of paper PMC7393113
